Laboratory results: PubChem BioAssay AID1159580 (chemical genetic matrix, 2015)
“And” between values parts separate entries of the source, which are not always exact repeats. Equal values may be shown once. Screen size: about 5,500 compounds; about 2,000 (36%) were called active. Not shown: some 18% with an inconclusive outcome. Cut-off read from the data, not from the text of the source: active = normalized growth mostly below about 0.91 (no sharp cut-off); inconclusive = no clear call, values can overlap the other calls; inactive = mostly above about 0.92. Some of the results follow.

Assay: chemical genetic growth profiling, strain panel (AID 1159580);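 note: tested at 20 µM; growth read once vehicle control cultures reached saturation at 30 °C; 1 = growth at the plate median or of vehicle wells; lower values mean less growth of the strain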
Conditions: S. cerevisiae deletion strains, growth OD

Measured: normalized growth

CC(=O)OCC(CCn1cnc2cnc(N)nc21)COC(C)=O
inactive: locus YAL013W, strain DEP1, stronger effect = lower value 0.988 | locus YAL021C, strain ccr4, stronger effect = lower value 1.01 | locus YAL026C, strain drs2, stronger effect = lower value 1 | locus YAL030W, strain snc1, stronger effect = lower value 0.982 | locus YBL061C, strain skt5, stronger effect = lower value 0.989 | locus YBR009C, strain hhf1, stronger effect = lower value 1 | locus YBR021W, strain FUR4, stronger effect = lower value 1.01 | locus YBR023C, strain chs3, stronger effect = lower value 0.998 | locus YBR171W, strain sec66, stronger effect = lower value 0.982 | locus YBR229C, strain ROT2, stronger effect = lower value 0.989 | locus YBR231C, strain swc5, stronger effect = lower value 0.971 | locus YBR279W, strain paf1, stronger effect = lower value 0.986 | locus YCL011C, strain gbp2, stronger effect = lower value 0.994 | locus YCL016C, strain dcc1, stronger effect = lower value 0.998 | locus YCL029C, strain bik1, stronger effect = lower value 0.965 | locus YCL061C, strain MRC1, stronger effect = lower value 0.991 | locus YCL069W, strain vba3, stronger effect = lower value 0.988 | locus YCR088W, strain abp1, stronger effect = lower value 0.988 | locus YDL005C, strain med2, stronger effect = lower value 0.991 | locus YDL035C, strain GPR1, stronger effect = lower value 0.994 | locus YDL040C, strain nat1, stronger effect = lower value 0.993 | locus YDL074C, strain BRE1, stronger effect = lower value 1.01 | locus YDL101C, strain DUN1, stronger effect = lower value 0.985 | locus YDL134C, strain PPH21, stronger effect = lower value 0.997 | locus YDL185W, strain tfp1, stronger effect = lower value 0.967 | locus YDL192W, strain arf1, stronger effect = lower value 0.971 | locus YDR001C, strain nth1, stronger effect = lower value 0.988 | locus YDR069C, strain doa4, stronger effect = lower value 0.972 | locus YDR101C, strain arx1, stronger effect = lower value 0.983 | locus YDR137W, strain rgp1, stronger effect = lower value 1.01 | locus YDR150W, strain NUM1, stronger effect = lower value 0.993 | locus YDR159W, strain sac3, stronger effect = lower value 1.01 | locus YDR162C, strain NBP2, stronger effect = lower value 0.996 | locus YDR195W, strain ref2 0.941 | locus YDR297W, strain sur2, stronger effect = lower value 0.987 | locus YDR318W, strain mcm21, stronger effect = lower value 0.979 | locus YDR334W, strain swr1, stronger effect = lower value 1 | locus YDR335W, strain msn5, stronger effect = lower value 0.99 | locus YDR388W, stronger effect = lower value 0.969 | locus YDR392W, strain spt3, stronger effect = lower value 0.995 | locus YDR502C, strain sam2, stronger effect = lower value 0.993 | locus YEL003W, strain gim4, stronger effect = lower value 0.984 | locus YEL037C, strain rad23, stronger effect = lower value 1 | locus YEL061C, strain CIN8 (second series), stronger effect = lower value 0.988 | locus YEL061C, strain CIN8, stronger effect = lower value 0.992 | locus YER015W, strain faa2, stronger effect = lower value 1 | locus YER016W, strain bim1, stronger effect = lower value 0.987 | locus YER110C, stronger effect = lower value 0.974 | locus YER111C, strain swi4, stronger effect = lower value 0.972 | locus YER155C, strain BEM2 (second series), stronger effect = lower value 0.959 | locus YER155C, strain BEM2, stronger effect = lower value 0.993 | locus YER167W, strain BCK2, stronger effect = lower value 0.989 | locus YFR010W, strain ubp6, stronger effect = lower value 0.98 | locus YGL078C, strain dbp3, stronger effect = lower value 0.967 | locus YGL086W, strain mad1, stronger effect = lower value 0.984 | locus YGL167C, strain pmr1, stronger effect = lower value 0.987 | locus YGL173C, strain kem1, stronger effect = lower value 1 | locus YGL227W, strain vid30, stronger effect = lower value 0.979 | locus YGL240W, strain doc1, stronger effect = lower value 0.966 | locus YGL248W, strain PDE1, stronger effect = lower value 0.987 | locus YGL253W, strain hxk2, stronger effect = lower value 0.996 | locus YGR078C, strain PAC10, stronger effect = lower value 1.01 | locus YGR135W, strain pre9, stronger effect = lower value 0.974 | locus YGR229C, strain SMI1, stronger effect = lower value 1.01 | locus YGR252W, strain gcn5, stronger effect = lower value 1.08 | locus YHR013C, strain ard1, stronger effect = lower value 1 | locus YHR027C, strain rpn1, stronger effect = lower value 0.989 | locus YHR030C, strain SLT2, stronger effect = lower value 0.984 and 0.946 | locus YHR079C, strain IRE1 (second series), stronger effect = lower value 0.961 | locus YHR079C, strain IRE1, stronger effect = lower value 0.957 | locus YHR094C, strain hxt1, stronger effect = lower value 0.973 | locus YHR129C, strain ARP1, stronger effect = lower value 0.991 | locus YHR142W, strain chs7, stronger effect = lower value 1 | locus YHR200W, strain rpn10, stronger effect = lower value 0.973 | locus YIL066C, strain RNR3, stronger effect = lower value 0.994 | locus YIL073C, strain SPO22, stronger effect = lower value 0.952 | locus YIL125W, strain kgd1, stronger effect = lower value 0.97 | locus YIR030C, strain dcg1, stronger effect = lower value 0.976 | locus YJL092W, strain hpr5, stronger effect = lower value 0.982 | locus YJL095W, strain BCK1 (second series), stronger effect = lower value 0.987 | locus YJL095W, strain BCK1, stronger effect = lower value 0.99 and 0.992 | locus YJL115W, strain asf1, stronger effect = lower value 0.979 | locus YJL129C, strain trk1, stronger effect = lower value 0.973 | locus YJL134W, strain LCB3, stronger effect = lower value 0.985 | locus YJL154C, strain vps35, stronger effect = lower value 0.997 | locus YJL164C, strain tpk1, stronger effect = lower value 1.01 | locus YJL166W, strain qcr8, stronger effect = lower value 0.984 | locus YJL168C, strain set2, stronger effect = lower value 0.974 | locus YJL187C, strain SWE1 (second series), stronger effect = lower value 0.984 | locus YJR043C, strain POL32, stronger effect = lower value 0.976 | locus YJR066W, strain TOR1, stronger effect = lower value 0.934
